In the supplement of paper PMC6555819 one finds PBM binding z-score data, which are given here for 22 sequences.

The assay relates to THRa homodimer (NR concentration 90 nM). The experiment in a line: PBM binding z-score (relative to random genomic background probes); higher = stronger binding; sequences stand for … in GC…GCGATTGACAGCGTAGAATGAAGG
The method, boiled down: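 Binding z-scores take random background probes as their reference. They come from custom Agilent 4×180K protein-binding microarrays incubated 1 h with ligand-free nuclear receptor dimers, with antibodies against each partner (one per run) detecting binding. Scanned fluorescence was regression-normalized.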
Consider ATACCAAGGTGATCGTGAGGTCTTTGATACTAAC, for which the PBM binding z-score amounted to 1.65.

CCTAGCAGGCAAATCTGGGTCACTCAAGGCTTGA gave a PBM binding z-score of 0.513.

The sequence ATCTCTAGGTAAGACTCAGTTCAGTGCAGAACGC displayed a PBM binding z-score of 0.919.

In the case of CCTCGGAGGATAGAAGGTCAGAGCTGTCCGCTTT, the PBM binding z-score is -0.386.

With CCAGACAGGTGAAAGGTTACTCAGTCTGGTACGC, the PBM binding z-score came to 0.13.

As for GCTTATAGATCAAGGTTAAGAAAGACTAAGCTAA, the PBM binding z-score was found to be 0.0443.

Take GCTGCTAGGTCAGGTTAGTCAGCTAACGGGTACG: the PBM binding z-score turned out to be 0.56.

Sequence TCATATAGGTAAAGGTCAAAGTCGAACGATATGA displayed a PBM binding z-score of 0.708.

The sequence CCTGCTAGGTCAATGGTCACCTAAAGCAGCTCGC displayed a PBM binding z-score of 1.32.

In turn, GCAAACAGGTGAAACGCAGGTAACTCAGGGTGGC had a PBM binding z-score of -0.516.

ATCGAAAAGTCGTGAGGTGAGTATACAGAAAGGC gave a PBM binding z-score of 1.14.

In turn, AATACAGGGTCATCGAAGGCCAGAGTACGCACAG displayed a PBM binding z-score of 1.43.

Regarding CCTACTGGGCCGAAGGTCATTGATTCCAATGCTC, the PBM binding z-score came to 0.19.

Sequence CTTACTGGGCCAAGGTCATTGATCAGTCAAAGCA registered a PBM binding z-score of 2.31.

The sequence CAGCCTAGGTCAGGGCCAGTATAGGAGGAACGTT displayed a PBM binding z-score of 0.526.

Regarding AGCGAAAGGTCGACGAGGTGAGTATACACCGTTT, the PBM binding z-score stood at 0.716.

Sequence GCTAGCAGGCCATTTAGGTCACTCAATGACGGGC registered a PBM binding z-score of 1.71.

In turn, ACTAGCAGGCCAACGGTCACTCAAGATTAGTCCG displayed a PBM binding z-score of -0.434.

Consider CGTCCAAGGTCATAGGACGTCAGTGAAGACAGAT, for which the PBM binding z-score was 2.24.

As for CCTCGGAAGACAGAAGGTCAGAGCTGTCCGCTTT, the PBM binding z-score was -0.133.

Consider GCATATAGGTAATACAAGGCGAAAGTCCGATTGT, for which the PBM binding z-score was -0.176.

GCAGACAGGTGATACGCAGGTAACTCAGGGTGGC had a PBM binding z-score of -0.509.
